The entries come from a sample that favours hits as a whole.
FECH block = human FECH heme synthesis enzyme inhibition | AID 1671448 | hit rate 3.3% among 20,000 | P22830 | calls only at 10 µM (by protocol) | purified FECH, Ni-mesoporphyrin absorbance 550 nm;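 active means enzyme reaction rate more than 3 SD below the solvent-only control wells on the same plate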;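 further: lower slope than DMSO wells means FECH inhibition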
Target sequence (P22830 whole entry, looked up): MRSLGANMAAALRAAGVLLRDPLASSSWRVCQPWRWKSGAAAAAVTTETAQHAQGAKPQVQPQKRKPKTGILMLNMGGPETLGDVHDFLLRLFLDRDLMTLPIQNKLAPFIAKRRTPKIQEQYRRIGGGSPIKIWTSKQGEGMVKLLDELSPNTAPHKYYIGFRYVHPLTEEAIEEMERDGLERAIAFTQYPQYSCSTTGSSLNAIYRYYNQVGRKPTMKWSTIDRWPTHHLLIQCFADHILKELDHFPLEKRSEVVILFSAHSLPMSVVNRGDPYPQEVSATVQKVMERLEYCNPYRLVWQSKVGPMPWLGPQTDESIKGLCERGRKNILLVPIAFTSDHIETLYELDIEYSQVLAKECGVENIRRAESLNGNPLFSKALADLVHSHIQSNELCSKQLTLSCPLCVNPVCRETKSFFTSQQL
Active calls of the source: *.

`Cc1nc(CN(C)C(=O)c2ccc3cccc(Cl)c3n2)cs1` gave FECH block inactive.
`Cc1nnc(SCCCNC(=O)c2c(C)nc3sccn23)s1` gave FECH block inactive.
`Cc1ccccc1NCc1cc(=O)n2[nH]c(NCc3ccccc3)nc2n1` gave FECH block active.
`Cc1cc(C)cc(C(=O)Nc2cc(C)nn2-c2ncnc3c2cnn3-c2ccc(C)cc2C)c1` gave FECH block inactive.
For Cc1cc(C)c(S(=O)(=O)N2CCC(n3cnc4cccnc43)CC2)cc1C the results were FECH block inactive.
For COC(=O)c1ccc(NC(=O)CN2CCCN(Cc3ccccc3)S2(=O)=O)cc1 the results were FECH block inactive.
COc1ccc(-n2c(CN3CCN(S(=O)(=O)c4ccc(F)c(Cl)c4)CC3)nc3cccnc32)cc1 was read as FECH block inactive.
`Cc1c[nH]c(C(=O)N2CCC3(CC2)CC(C(=O)O)N(C)C3)c1` (stereo not given) gave FECH block inactive.
For COc1ccc(CNc2nc3nc(CNc4ccccc4Cl)cc(=O)n3[nH]2)cc1 the results were FECH block inactive.
`CCN(Cc1cnn(CC)c1)C(=O)c1cccn1C` gave FECH block inactive.
Screening O=C(CC(c1ccccc1)c1ccco1)NCc1cccnc1 (stereo not given) returned FECH block inactive.
Cc1c(Cl)cccc1Nc1c(-c2ccc3c(c2)CCCC3)c(=O)c1=O was read as FECH block inactive.
`CCN(CC)C(=O)[C@@H]1C[C@H](N)CN1C(=O)c1cccc2nccnc12` gave FECH block inactive.
`Cc1nc(-c2ccccc2)c(C(=O)N(C)Cc2nc(C3CC3)no2)s1` gave FECH block inactive.
COc1ccc(NC(=O)CN2CCN(Cc3ccccc3F)S2(=O)=O)cc1 was read as FECH block inactive.
`CCCc1cc(Sc2ccc(NC(=O)c3cccc(OC)c3)cc2)n2ncnc2n1` gave FECH block active.
`Cc1ccn2c(=O)cc(COc3cccc(NC(=O)COc4ccccc4)c3)nc2c1` gave FECH block inactive.
For Cc1cccc(S(=O)(=O)NCc2nc3cccnc3n2Cc2ccccc2)c1 the results were FECH block inactive.
`CCCc1cc(Sc2ccc(NS(=O)(=O)c3ccccc3)cc2)n2ncnc2n1` gave FECH block inactive.
Screening CCCCNC(=O)C1CCN(c2ccc(-c3cccc(C)c3)nn2)CC1 returned FECH block inactive.
CCC(NC(=O)c1ccccc1-n1cncn1)c1ccnn1C (stereo not given) was read as FECH block inactive.
For Cc1ccc(C(=O)Nc2nc3n(n2)C(c2ccccc2)C=C(c2ccccc2)N3)cc1 (stereo not given) the results were FECH block inactive.
For COc1ccc(CNC(=O)C2CCCN2c2nnc(N3CCCC3=O)s2)c(OC)c1 (stereo not given) the results were FECH block active.
`COc1ccccc1-c1ccc(NCC2(C)CCCO2)nn1` (stereo not given) gave FECH block inactive.
`CCN1Cc2ccccc2CC1C(=O)NCc1cnc(C)cn1` (stereo not given) gave FECH block inactive.
Screening O=C(CCC(=O)N1CCOC2(CNCCOC2)C1)NC1CCCC1 (stereo not given) returned FECH block inactive.
`CCCc1ccc(S(=O)(=O)N2CCN(Cc3nc4cccnc4n3-c3cccc(C)c3)CC2)cc1` gave FECH block inactive.
`Cc1ccc(S(=O)(=O)NCc2nc3cccnc3n2C)cc1C` gave FECH block inactive.
For CCc1cc(CN(C)C(CC)C(=O)Nc2ccccc2)on1 (stereo not given) the results were FECH block inactive.
`Cc1cc(Sc2ccccc2NC(=O)COc2ccc(Cl)cc2)n2nc(-c3ccccc3)nc2n1` gave FECH block inactive.
`Cc1ccc(C2=CC(c3ccccc3Cl)n3nc(NC(=O)CC(C)C)nc3N2)cc1` (stereo not given) gave FECH block active.
For Cc1ccc(S(=O)(=O)N(Cc2nc3nc(C)cc(C)n3n2)c2ccc(Cl)cc2)cc1 the results were FECH block active.
For CNC(=O)[C@@H]1C[C@H](N)CN1C(=O)c1cc2ccc(OC)cc2n1C the results were FECH block inactive.
CN(C)c1ccc(CNC(=O)CN2C(=O)c3cccnc3Sc3ccccc32)cc1 was read as FECH block active.
`Cc1ccc(NC(=O)Cn2nc(N3CCN(c4ccc(F)cc4)CC3)ccc2=O)cc1` gave FECH block inactive.
COc1cc(OC)c(NC(=O)CN2CCCN(Cc3cc(C)ccc3C)S2(=O)=O)cc1Cl was read as FECH block active.
`CCCSc1ccccc1-n1cnnc1` gave FECH block inactive.
Screening CCc1ccc(NCc2nc3nc4c(c(=O)n3[nH]2)CCC4)cc1 returned FECH block active.
For Fc1cccc(CCc2n[nH]c(CCc3ccccc3)n2)c1 the results were FECH block inactive.
COc1cc(OC)c(Nc2c(-c3ccc4c(c3)CCCC4)c(=O)c2=O)cc1Cl was read as FECH block inactive.
For CCCCC1CCC(C(=O)Nc2cc(C)nn2-c2ncnc3c2cnn3-c2ccc(C)cc2C)CC1 (stereo not given) the results were FECH block inactive.
Screening CCc1cc(Sc2ccc(NC(=O)Nc3ccc(Cl)cc3)cc2)n2ncnc2n1 returned FECH block active.
For CCC1=C(c2ccc(OC)cc2)S(=O)(=O)N(CC(=O)NCc2cccc(Br)c2)C1=O the results were FECH block inactive.
Screening CC(C)Cc1ccc(S(=O)(=O)NCc2nc3cccnc3n2Cc2ccccc2)cc1 returned FECH block inactive.
`Cc1ccc(-n2ncc3c(-n4nc(C)cc4NC(=O)c4ccc(F)cc4F)ncnc32)c(C)c1` gave FECH block inactive.
For CCc1cc(Sc2ccccc2NC(=O)c2cccc(OC)c2)n2ncnc2n1 the results were FECH block inactive.
COc1cc(-c2ccc3c4c(ccc3c2)OC(CN)C4)cc(OC)c1OC (stereo not given) was read as FECH block inactive.
Screening CCOC(=O)c1cc2n(n1)CC(C)(C(=O)NCCC(C)C)N(c1cc(OC)cc(OC)c1)C2=O (stereo not given) returned FECH block inactive.
Cc1cccnc1NCCNC(=O)c1cccc2ccnn12 was read as FECH block inactive.
Screening CCCNC(=O)c1[nH]cnc1C(=O)NC(c1ccccc1)c1ccccc1 returned FECH block inactive.
CC(C)(C)CNC(=O)c1nc[nH]c1C(=O)NCC(C)(C)C was read as FECH block inactive.
`Cc1cc(N(C)C)nc(N2CCN(S(=O)(=O)c3ccc(F)cc3)CC2)n1` gave FECH block active.
CCc1cccc(NC(=O)CN2CCN(Cc3ccccc3C)S2(=O)=O)c1 was read as FECH block inactive.
For CCN1C(=O)C2CCCCN2c2ccc(C(=O)Nc3ccc(C(C)C)cc3)cc21 (stereo not given) the results were FECH block inactive.
`Cc1cccc(Cn2c(CNS(=O)(=O)c3ccccc3)nc3cccnc32)c1` gave FECH block active.

Source: PubChem (Corson Lab, School of Medicine, Indiana University)
